Source: PubChem
Hits are enriched below; roughly 17% of the tested compounds scored in any of these assays.
ClpP mod: qHTS Assay for Activators of ClpP; purified B. subtilis ClpP, FRET peptide cleavage, 20 min; Potency, µM (series often up to 57.5 µM); 340,000 tested, 1.9% active; AID 651965, 2013; active = well fitted falling curve with a large enough effect; inconclusive = small, poorly fitted or top-dose-only effect; inactive = no such curve, though single readings can be large or run the other way; also: the source files actives as falling curves though it sought activators and does not explain the sign; nearly all actives have a fitted effect of over 65% in size
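Buffer: 100 mM Tris/HCl pH8, 100 mM KCl, 0.05% low protease BSA, 2.5% glycerol, 0.01% Tween-20. ClpP 10 microg/mL final; 20 min RT; delta FRET normalized to ADEP and DMSO controls.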
TDP1 cell noCPT: qHTS for Inhibitors of human tyrosyl-DNA phosphodiesterase 1 (TDP1): qHTS in cells in absence of CPT | DT40 Tdp1-/- hTDP1 cells, no CPT, ATP luminescence, 48 h | Potency, µM (top dose mostly 46.2 µM), usual class: inhibitors | 420,000 tested, 15% active | AID 686978, 2013; also: nearly all actives have a fitted effect of over 55% in size
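Stably hTDP1-transfected Tdp1-null chicken DT40 cells were treated with library compounds minus camptothecin and grown for at least 48 hr at 37 °C, after which cellular ATP was quantified by luminescence.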
TDP1 cell CPT: growth inhibition of DT40 Tdp1-/-;hTDP1 cells with camptothecin (screen for TDP1 inhibitors). chicken DT40 Tdp1-/-;hTDP1 cells + 20 nM CPT, ATP luminescence, 48 h. Potency, µM (doses to about 46.2 µM), most hits filed as inhibitors. 420,000 tested, 12% active. AID 686979; also: nearly all actives have a fitted effect of over 55% in size
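Cell growth measured by CellTiter-Glo luminescence after a minimum 48 h, 37 C compound exposure with 20 nM CPT in Tdp1-knockout DT40 cells stably expressing hTDP1, seeded 400/well; qHTS titration format.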
TDP1 block: blocks human tyrosyl-DNA phosphodiesterase 1. 350,000 tested, 0.28% active. recombinant TDP1, AlphaScreen DNA substrate cleavage. Potency, µM (doses to about 130 µM), hits mostly inhibitors. Q9NUW8; also: nearly all actives have a fitted effect of over 40% in size
Target sequence (Q9NUW8 whole entry, looked up): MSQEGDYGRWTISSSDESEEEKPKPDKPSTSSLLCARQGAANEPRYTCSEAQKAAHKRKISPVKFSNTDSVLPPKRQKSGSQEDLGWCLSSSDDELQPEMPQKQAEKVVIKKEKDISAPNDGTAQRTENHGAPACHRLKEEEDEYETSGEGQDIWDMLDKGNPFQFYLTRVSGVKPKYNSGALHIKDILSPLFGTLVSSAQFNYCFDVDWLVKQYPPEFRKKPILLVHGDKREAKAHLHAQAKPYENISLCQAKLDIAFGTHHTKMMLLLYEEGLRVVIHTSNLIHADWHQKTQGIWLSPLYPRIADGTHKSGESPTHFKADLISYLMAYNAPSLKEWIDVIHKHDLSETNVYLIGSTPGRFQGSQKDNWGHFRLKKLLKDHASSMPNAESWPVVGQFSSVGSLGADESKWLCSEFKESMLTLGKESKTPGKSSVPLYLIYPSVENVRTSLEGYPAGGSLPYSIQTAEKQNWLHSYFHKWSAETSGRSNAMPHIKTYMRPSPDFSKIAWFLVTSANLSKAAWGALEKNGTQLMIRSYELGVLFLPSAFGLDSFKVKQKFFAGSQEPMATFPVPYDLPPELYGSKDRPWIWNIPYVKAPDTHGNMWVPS
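Steps: enzyme plus compound, 15 min RT; add biotin/phosphotyrosine-FITC oligonucleotide (15 nM final), react 5 min; add donor/acceptor beads (10 ug/ml final), 10 min; read AlphaScreen. Tdp1 at 1 nM final.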
Of the large screens only hits and unclear results are named; the others gave an inactive call. Unless noted, calls follow the shape of the dose curve; as a rule, active = well fitted curve in the direction sought with a large enough effect; inconclusive = small, poorly fitted or top-dose-only effect, or another doubt; inactive = no such curve, though single readings can be large; an effect the other way counts as inactive or inconclusive.

COC(=O)c1ccccc1S(=O)(=O)Nc1cc(=O)c2ccccc2[nH]1	none (no result: ClpP mod, TDP1 cell noCPT, TDP1 cell CPT)
COc1ccc(NCc2nc3ccccc3n2CCOc2ccc(C)cc2)cc1	TDP1 cell noCPT 16.4µM, TDP1 cell CPT 16.4µM
C[C@H](NC(=O)N1CCc2nc(-c3ccccc3)c3c(c2C1)CO[C@@H](C)C3)c1ccccc1	none (no result: ClpP mod, TDP1 cell noCPT, TDP1 cell CPT)
O=C(C(Br)=Cc1ccccc1)c1ccccc1	TDP1 cell noCPT 1.3µM, TDP1 cell CPT 0.731µM (no result: TDP1 block)
CC[C@@]1(C(=O)OC)N[C@H](CN(C)C(=O)c2ccc(F)cc2)[C@@H]2C(=O)N(Cc3ccccc3)C(=O)[C@@H]21	none
CCC(=O)N1N=C(c2ccc(Cl)cc2)CC1c1ccco1 (stereo not drawn)	TDP1 cell noCPT 12µM, TDP1 cell CPT 23µM (no result: ClpP mod)
COc1ccc(-c2cc(-c3ccccc3)nc(SCC(=O)Nc3ccccc3C)c2C#N)cc1	none
CCOc1cc(NC(=S)NCc2ccccc2)c(OCC)cc1NC(=O)C(C)C	none
O=C(Nc1ccc(Br)cc1Cl)c1cnn2c1NC(=C1CC1)C=C2C(F)F	none (no result: TDP1 block)
O=C1COc2ccc(-c3csc(=Nc4ccc(OC(F)F)cc4)n3CC3CCCO3)cc2N1 (stereo not drawn)	TDP1 cell noCPT 16µM, TDP1 cell CPT inconclusive
COc1cc(-c2cc(=O)c3c(C)cc(O)cc3o2)cc(OC)c1OC	TDP1 cell noCPT 8.2µM, TDP1 cell CPT inconclusive (no result: TDP1 block)
COc1ccc(C)c2sc(N(CCN(C)C)C(=O)c3ccc4ccccc4c3)nc12	TDP1 cell noCPT inconclusive, TDP1 cell CPT 18µM
CCCC(=O)NCc1cc(-c2nn(C)c(=O)c3ccccc23)ccc1C	none
CC1=C(C(=O)N(C(C)C)C(C)C)CC(CC(=O)NC2CCCC2)C(=O)N1Cc1ccc(C(C)(C)C)cc1 (stereo not drawn)	TDP1 cell noCPT 23µM, TDP1 cell CPT 21µM (no result: TDP1 block)
COc1ccc(-c2nc(-c3cccs3)c(-c3cccs3)[nH]2)cc1OC	ClpP mod 35µM, TDP1 cell noCPT 16µM, TDP1 cell CPT inconclusive
COc1ccc(C(O)C2=CCCC2=O)cc1 (stereo not drawn)	none (no result: ClpP mod, TDP1 cell noCPT, TDP1 cell CPT)
COCCNc1c(-c2cc3ccc(C)c(C)c3[nH]c2=O)nc2ccccn12	TDP1 cell noCPT 18µM, TDP1 cell CPT inconclusive (no result: ClpP mod)
CCC(C)(C)C1CCc2[nH]nc(C(=O)NCc3ccccn3)c2C1 (stereo not drawn)	TDP1 cell noCPT 23.1µM, TDP1 cell CPT 14.6µM
CCOC(=O)/C=C/C(=O)Nc1ccc(-c2nnc3n2CCCCC3)cc1	none (no result: TDP1 block)
COc1ccc(NC(=O)c2c(C)oc3ccc(O)c(CN4CCN(Cc5ccccc5)CC4)c23)cc1Cl	TDP1 cell noCPT 15µM, TDP1 cell CPT 18µM
CC(C)CCNC(=O)CSCc1cnn(-c2ccccc2)c1-n1cccc1	TDP1 cell noCPT 20.6µM, TDP1 cell CPT 20.6µM
COc1ccc(N2CCN(C(=O)c3c4c(nc5ccccc35)C(=O)N(C3CCCCC3)C4)CC2)cc1	TDP1 cell noCPT 16µM, TDP1 cell CPT 15µM
NCC1O[C@@H](OC2C(N)C[C@H](N)[C@@H](O[C@H]3OC(CO)C(O)C(N)C3O)C2O)C(O)C(O)C1O (stereo partly drawn)	none (no result: ClpP mod)
Cc1cccc(CC(=O)NCCc2csc(-c3ccc(C(F)(F)F)cc3)n2)c1	ClpP mod inconclusive, TDP1 cell noCPT 14.6µM, TDP1 cell CPT 16.4µM
CC1(C)C(=O)Nc2ccccc2N1C(=O)COC(=O)Cc1ccccc1F	TDP1 cell CPT inconclusive
COc1ccc(NC(=O)CCCn2nc(C)c3sc4ccccc4c3c2=O)cc1	TDP1 cell noCPT inconclusive, TDP1 cell CPT inconclusive
N#Cc1cccc(NC(=O)C2CCN(c3nc(-c4ccc(Cl)cc4)no3)CC2)c1	TDP1 cell noCPT 16µM, TDP1 cell CPT 13µM
Cn1c(CCN2CCCC2)nc2cc(NC(=O)COc3ccc(Cl)cc3)ccc21	TDP1 cell noCPT 16µM, TDP1 cell CPT inconclusive (no result: TDP1 block)
COc1ccc(C(=O)NCc2nc(-c3ccccc3NC(=O)c3cc(C)oc3C)oc2C)cc1F	none (no result: ClpP mod, TDP1 block)
CCC(C)Sc1nc2ccccc2n1CC(=O)O (stereo not drawn)	none
Cc1ccc(C)c(N2CCN(C(=O)c3cc(S(=O)(=O)N4CCCCCC4)cn3C)CC2)c1	TDP1 cell noCPT inconclusive, TDP1 cell CPT inconclusive
Cc1ccc(OCCOCCn2ccnc2)c(Br)c1	TDP1 cell noCPT 23µM
O=C(NCc1ccccc1)c1cccnc1N1CCOCC1	none
C[N+]1(CC(=O)OC2CCCCCCCCCCC2)CCCC1	TDP1 cell noCPT 2.59µM, TDP1 cell CPT 4.11µM (no result: ClpP mod)
CCOP(=O)(OCC)c1nc(-c2ccccc2Cl)oc1N1CCOCC1	none (no result: ClpP mod)
Cc1ccc(CNC(=O)N2CCN(S(=O)(=O)c3ccccc3)CC2)cc1	none (no result: TDP1 block)
CCn1c(CNc2ccccc2Cl)nnc1SCCN1CCCCC1	TDP1 cell noCPT 16µM, TDP1 cell CPT 18µM
O=C(O)c1ccccc1C(=O)NCCc1c(C(=O)O)[nH]c2ccc(F)cc12	none (no result: ClpP mod)
O=c1c2cc(NC(=S)NC3CCCCC3)ccc2nc2n1CCCCC2	TDP1 cell noCPT inconclusive, TDP1 cell CPT 18µM (no result: ClpP mod)
CCc1ccc(NC(=O)CSc2nc3c(sc4ccccc43)c(=O)n2CCCOC(C)C)cc1	TDP1 cell noCPT 20.6µM
CC(=O)N[C@@H](C)C(=O)NCC1Cc2cccc(-c3ccccc3C(F)(F)F)c2O1 (stereo partly drawn)	none (no result: ClpP mod, TDP1 block)
COC(=O)c1ccc(CN(c2ccc(C(=O)O)c(O)c2)S(=O)(=O)c2ccc(Cl)c([N+](=O)[O-])c2)cc1	TDP1 cell noCPT 16.4µM, TDP1 cell CPT 16.4µM (no result: TDP1 block)
Cc1c(NC(=O)COC(=O)c2cccc(F)c2)c(=O)n(-c2ccccc2)n1C	none (no result: TDP1 block)
CCOC(=O)c1ccc(CN(Cc2ccc(F)cc2)S(=O)(=O)c2ccc(F)c(C(=O)Nc3ccc(Cl)cc3F)c2)cc1	none
